The sample as a whole holds a higher share of hits than the screen did.
PL biosyn Enam: blocks phospholipid synthesis in CHO cells, Enamine compounds. ZR-82 CHO cells, pyrene fatty acid UV survival, CellTiter Blue; peroxisome-deficient CHO-K1 mutant line; plus DGAT-1, DGAT-2 and ACAT inhibitors. calls only at 10 µM. 0.4% of 20,000 active;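 active means cell survival signal 2 SD away from solvent-only control wells, confirmed on one or two retests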;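 further: 3 h compound exposure then viability read about one day after UV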
* hit, by the source's call.

What do the screens show for `COCCN=c1scc(-c2ccc(Cl)cc2Cl)n1/N=C/c1ccc2c(c1)OCO2`?
PL biosyn Enam: inactive

How did Nc1ccc([N+](=O)[O-])cc1C(F)(F)F do in these assays?
PL biosyn Enam: inactive

Results for O=C(CSc1nnc(-c2ccc3c(c2)OCO3)o1)CSc1nnc(-c2ccc3c(c2)OCO3)o1 ?
PL biosyn Enam: inactive

What do the screens show for `C=CCOC(=O)CC1Sc2ccccc2NC1=O` (configuration not stated)?
PL biosyn Enam: inactive

Results for CCN(CC)S(=O)(=O)c1ccc(N/N=C2\CCSc3ccc(F)cc32)nc1 ?
PL biosyn Enam: inactive

How did CCCCN(CCCC)[P+](Nc1n[nH]c(=O)[nH]c1=O)(N(CCCC)CCCC)N(CCCC)CCCC do in these assays?
PL biosyn Enam: active

Results for Oc1ccc2ccccc2c1N=Nc1ccc2c(c1)OCCO2 ?
PL biosyn Enam: active

Results for Fc1cccc(F)c1/C=N/n1c(-c2cc3ccccc3o2)csc1=NCCc1ccccc1 ?
PL biosyn Enam: active

Results for O=C1NC2(Oc3ccccc31)C(=O)Nc1ccccc12 (configuration not stated) ?
PL biosyn Enam: inactive

How did Fc1ccc(NC(=S)NC2CCC(NC(=S)Nc3ccc(F)cc3)CC2)cc1 (configuration not stated) do in these assays?
PL biosyn Enam: inactive

Results for CC(C)(C)C(=O)CSc1nc2sc3c(c2c(=O)n1C1CCCC1)CCCC3 ?
PL biosyn Enam: inactive

What do the screens show for `CC(C)(C)c1cc(C=Nc2cc(C(C)(C)C)cc(C(C)(C)C)c2O)c(O)c(C(C)(C)C)c1`?
PL biosyn Enam: inactive

Results for CCOC(=O)c1cnn(C)c1N ?
PL biosyn Enam: inactive

Results for Clc1cc(Cl)c(N=Cc2ccccn2)cc1Cl ?
PL biosyn Enam: inactive

Results for CC(Nc1cc(N2CCNCC2)ccc1[N+](=O)[O-])C12CC3CC(CC(C3)C1)C2 (configuration not stated) ?
PL biosyn Enam: active

How did Oc1ccc(N=Nc2ccc3ccccc3c2)c2cccnc12 do in these assays?
PL biosyn Enam: inactive

Results for COC(=O)Nc1snc(C)c1C(=O)O ?
PL biosyn Enam: inactive

What do the screens show for `O=[N+]([O-])c1ccc(N=Nc2ccc(N(CCO)CC(F)(F)C(F)F)cc2)c(Cl)c1`?
PL biosyn Enam: active

Results for C=C(C)CNC(=S)N/N=C/C1=CCC2CC1C2(C)C (configuration not stated) ?
PL biosyn Enam: inactive

How did Cc1cc(=S)[nH]c2ccccc12 do in these assays?
PL biosyn Enam: inactive

Results for c1ccc(N=Nc2c3[nH]c4ccccc4nc-3c3ccccc23)cc1 ?
PL biosyn Enam: active

How did O=C1Nc2ccccc2/C1=N\N=C\c1ccc(OC(F)F)cc1 do in these assays?
PL biosyn Enam: inactive

What do the screens show for `Clc1cccc(NN=C2c3ccccc3-c3ccccc32)c1`?
PL biosyn Enam: active

How did CN(C)c1ccc(N=Cc2cc([N+](=O)[O-])ccc2OC(F)F)cc1 do in these assays?
PL biosyn Enam: inactive

How did O=c1[nH]c(CN2CCCC2c2cccs2)nc2scc(-c3ccco3)c12 (configuration not stated) do in these assays?
PL biosyn Enam: inactive

How did Brc1ccc(/C=N/NC2=Nc3cccc4cccc2c34)cc1 do in these assays?
PL biosyn Enam: inactive

What do the screens show for `CCOC(=O)c1c(C)[nH]c(C(=O)O)c1C`?
PL biosyn Enam: inactive

Results for O=C(O)CC1Sc2ccccc2NC1=O (configuration not stated) ?
PL biosyn Enam: inactive

What do the screens show for `Oc1ccc(N=Nc2ccc3c(c2)OCCO3)c2ncccc12`?
PL biosyn Enam: inactive

Results for FC(F)(F)c1cccc(/C=N/Nc2nncc3ccccc23)c1 ?
PL biosyn Enam: inactive

What do the screens show for `O=c1c2cc([N+](=O)[O-])ccc2oc2ccc([N+](=O)[O-])cc12`?
PL biosyn Enam: inactive

Results for CN1/C(=C\P(=Nc2ccc([N+](=O)[O-])cc2)(c2ccccc2)c2ccccc2)C(C)(C)c2ccccc21 ?
PL biosyn Enam: inactive

How did Cc1c(P(c2ccccc2)c2ccccc2)[n+]2ccccc2n1C do in these assays?
PL biosyn Enam: inactive

How did CSc1ccccc1N=C/C=C1/N(C)c2ccccc2C1(C)C do in these assays?
PL biosyn Enam: inactive

How did O=[N+]([O-])c1cc(S(=O)(=O)N/N=C2\CCc3ccccc32)ccc1Cl do in these assays?
PL biosyn Enam: inactive

Results for Cc1ccc(-c2nnc(-n3nnc4cc(C)c(C)cc43)c3ccccc23)cc1C ?
PL biosyn Enam: inactive

Results for O=S(=O)(NC(=S)NC1CCCCC1)c1cccs1 ?
PL biosyn Enam: inactive

Results for C=CCNC(=S)N/N=C1\CCc2ccccc21 ?
PL biosyn Enam: inactive

Results for CC1=C(C(=O)OCC(C)C)C(c2cccs2)n2c(s/c(=C\c3ccc(C)o3)c2=O)=N1 (configuration not stated) ?
PL biosyn Enam: inactive

What do the screens show for `O=c1[nH]c(CSc2nnc(NC3CC3)s2)nc2ccsc12`?
PL biosyn Enam: inactive

Results for CCN(CC)c1ccc(N=Nc2c(Br)cc([N+](=O)[O-])cc2Br)cc1 ?
PL biosyn Enam: inactive

Results for Cc1cccc(N=Nc2c(C)nn(-c3ccccc3)c2N)c1C ?
PL biosyn Enam: inactive

How did CN1/C(=C2\C=NN(c3ccccc3)P2(=O)Nc2ccc([N+](=O)[O-])cc2)C(C)(C)c2ccccc21 (configuration not stated) do in these assays?
PL biosyn Enam: active

Results for CCOC(=O)c1c(C)[nH]c(C(=O)COC(=O)c2ccc(C)s2)c1C ?
PL biosyn Enam: inactive

What do the screens show for `S=C(N/N=C/c1cccs1)NC1CCCCC1`?
PL biosyn Enam: active

How did CN(C)S(=O)(=O)c1ccc(Cl)c(N=Cc2ccco2)c1 do in these assays?
PL biosyn Enam: inactive
